According to PMC4336329 (PLoS ONE, 2015):
The whole screen tested about 310,000 compounds, of which about 14,000 (4.5%) showed an effect of 50% or more. Effects have a minus sign here. Only a selection was taken, and strong results are over-represented in it overall.

The molecules below were run against human ether-à-go-go-related gene (hERG) potassium channel (human, UniProt Q12809) (assay: primary screen, population patch clamp on CHO cells stably expressing hERG; higher = less effect of the substance).
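Also: peak tail current of the secondary pulse compared with the same well before compound.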

human ether-à-go-go-related gene (hERG) potassium channel, sequence (Q12809 whole entry, looked up): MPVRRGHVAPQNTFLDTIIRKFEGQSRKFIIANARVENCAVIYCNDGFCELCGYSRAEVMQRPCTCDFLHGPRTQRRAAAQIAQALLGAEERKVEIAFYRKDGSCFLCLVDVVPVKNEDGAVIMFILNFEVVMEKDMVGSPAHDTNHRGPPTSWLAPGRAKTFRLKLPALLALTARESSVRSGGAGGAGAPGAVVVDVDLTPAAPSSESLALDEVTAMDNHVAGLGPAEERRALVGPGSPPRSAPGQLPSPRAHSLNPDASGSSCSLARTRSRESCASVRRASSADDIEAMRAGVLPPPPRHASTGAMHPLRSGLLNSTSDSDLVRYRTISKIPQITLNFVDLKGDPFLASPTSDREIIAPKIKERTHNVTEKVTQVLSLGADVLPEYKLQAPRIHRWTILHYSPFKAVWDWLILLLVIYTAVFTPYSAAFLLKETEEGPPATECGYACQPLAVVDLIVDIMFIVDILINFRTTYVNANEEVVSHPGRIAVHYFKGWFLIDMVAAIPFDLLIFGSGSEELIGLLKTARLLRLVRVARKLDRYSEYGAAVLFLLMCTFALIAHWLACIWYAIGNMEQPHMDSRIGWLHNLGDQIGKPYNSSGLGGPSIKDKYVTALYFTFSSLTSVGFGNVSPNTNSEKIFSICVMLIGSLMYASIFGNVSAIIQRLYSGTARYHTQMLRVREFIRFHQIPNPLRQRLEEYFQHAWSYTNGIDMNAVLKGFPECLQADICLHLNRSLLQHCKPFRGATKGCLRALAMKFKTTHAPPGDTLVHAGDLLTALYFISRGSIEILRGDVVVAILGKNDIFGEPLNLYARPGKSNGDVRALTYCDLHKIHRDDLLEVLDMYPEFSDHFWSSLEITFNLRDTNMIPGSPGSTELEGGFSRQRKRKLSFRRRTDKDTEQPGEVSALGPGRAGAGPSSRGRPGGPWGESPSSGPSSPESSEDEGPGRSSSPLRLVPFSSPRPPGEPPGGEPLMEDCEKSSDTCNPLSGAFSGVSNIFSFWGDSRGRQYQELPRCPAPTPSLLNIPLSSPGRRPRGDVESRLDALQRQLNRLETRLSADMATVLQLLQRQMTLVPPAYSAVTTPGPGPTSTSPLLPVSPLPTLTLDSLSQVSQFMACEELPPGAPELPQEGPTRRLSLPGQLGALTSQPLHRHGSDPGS

Structure (SMILES)	hERG current change (%, negative = inhibition) at 10uM [%]
COc1cccc(C2c3[nH]c4ccccc4c3C[C@H]3C(=O)N(CCCO)CC(=O)N23)c1OC (some centres unmarked)	-6.83
CCCOc1ccc(CCc2n[nH]c(=S)n2Cc2ccccc2)cc1	-7.26
CCN1CCN(S(=O)(=O)c2ccc(Cl)c(C(=O)N(C)Cc3ccccc3)c2)CC1	-28.8
CC(C)COc1ccc(C/C(N)=N/n2cnnc2)cc1	30.4
O=C(CNC(=O)Cc1ccc(Cl)cc1)NCC(=O)N1CCCCC1	17.9
CCOC(=O)c1ccc(-n2c(CN3CCC(C(N)=O)CC3)nc3ccc([N+](=O)[O-])cc3c2=O)cc1	-27.3
O=C(NCc1ccc(OC(F)(F)F)cc1)C1CC2Cn3c(nc4ccccc43)C2N1c1ccccc1 (centres unmarked)	-61.3
C[C@H](NC(=O)N1CCn2c1nc1ccccc12)C(=O)NCC1CCCO1 (some centres unmarked)	20.8
CNC(=O)c1cc(OCC(F)(F)F)ccc1OCC(F)(F)F	-4.26
COc1ccc2c(C(=O)c3ccc(C)cc3)n(CCC(N)=O)[n+]([O-])c2c1	-6.56
Cc1c(/C=N/NC(N)=O)c2ccccn2c1C(=O)c1ccc(F)cc1	-5.23
CCN1CCN(CCCNC(=O)Cn2nc(C)n3nc(-c4ccccc4)cc3c2=O)CC1	-11.1
Cc1nn2c(NCCOCCO)c3c(nc2c1-c1ccccc1)CCC3	-50.2
CCCCc1nc2ccccc2[nH]1	14.2
O=C(COC(=O)c1cc(=O)c2ccccc2o1)NCC1CCCCC1	6.26
CSc1nc(NCCCN(C)C)c2c3c(sc2n1)CN(C)CC3	1.56
Cl.O=[N+]([O-])c1ccc(N2CCN(Cc3ccccc3)CC2)nc1	-59
Cc1ccc(C(=O)NCC(=O)OCC(=O)c2ccc3c(c2)NC(=O)CO3)cc1	-60.6
COc1ccc(C(=O)COc2ccc3c(C)cc(=O)oc3c2)cc1	11.1

Structure (SMILES)	hERG current change (%, negative = inhibition) at 10uM [%]
CCOC(=O)N1CCN(S(=O)(=O)c2ccc(OC)cc2)CC1	-4.57
CCOC(=O)c1ccc(NC(=O)CCc2nnc3ccc(N4CCCC4)nn23)cc1	5.84
CCCCCCCC1=CC2=CC(=O)C(C)(OC(C)=O)C(=O)C2=CN1CCc1ccccc1 (centres unmarked)	-62.3
CCOC(=O)c1cn2nc(N3CCCC3)ccc2n1	1.32
OCCC1CN(Cc2ccc(Oc3ncccn3)cc2)CCN1Cc1ccc(F)c(F)c1 (centres unmarked)	-23.6
CCOc1ccc(NC(=O)CN2CC(c3ccccc3)CC2=O)cc1 (centres unmarked)	-19.9
COC(=O)c1ccc(/C=N/NS(=O)(=O)c2cc(C)ccc2C)cc1	-0.827
CCOC(=O)c1cnc(SCC(=O)Nc2sc(C)c(C)c2C#N)nc1N	14.2
OC(COc1ccc2ccccc2c1)CN1CCN(c2ccc(F)cc2)CC1 (centres unmarked)	-28
CC(=O)Nc1cccc(OCC(=O)NS(=O)(=O)c2ccc(C)cc2)c1	1.18
COc1cccc(/C=N/NC(=S)NCCc2ccccc2)c1	10.5
Cc1cccc(-c2n[nH]c(=S)n2Cc2ccccc2)c1	-2.87
CCCn1nc2cc(C(=O)NCc3ccc(OC(F)(F)F)cc3)ccc2c1OCC	14.3
CC1CCN(c2ccc(/C=N\Nc3nncn3N)cc2[N+](=O)[O-])CC1	-5.89
Cc1cc[n+](Cc2ccccc2)cc1.[O-][Cl+3]([O-])([O-])[O-]	18.9
CCOC(=O)c1ccc(NS(=O)(=O)c2cc3c4c(c2)CCN4C(=O)CC3)cc1	-9.74
Cl.O=C(CN1CCN(C2CCCCC2)CC1)Nc1cccc2ccccc12	-31.2
COCCNc1cc(C)nc2ccccc12.Cl	-10.8
O=[N+]([O-])c1cccc(Cl)c1NCCNc1ncc(C(F)(F)F)cc1Cl	15.6

Structure (SMILES)	hERG current change (%, negative = inhibition) at 10uM [%]
Cc1nnc(SCCn2c(N3CCCC(C)C3)nc3c2c(=O)n(C)c(=O)n3C)s1 (centres unmarked)	-5.21
C#CCNC(=O)C1=C[C@@H](c2cn(C(C)=O)c3ccccc23)C[C@@H](OCCCCO)O1	-40.1
CCc1ccc2oc(C(=O)NCC(c3ccc(OC)cc3)N3CCCCC3)c(C)c2c1 (centres unmarked)	-3.57
COc1ccc(CNC(=O)c2cc3c(=O)n4ccccc4nc3n(Cc3cccnc3)c2=N)cc1	-58.6
Cc1oc(-c2ccc(Cl)cc2)nc1CN1CCC(C(=O)NCc2cccnc2)CC1	-65.9
O=C(CN(C(=O)c1ccccc1Cl)N1C(=O)CCCC1=O)c1ccc(Cl)cc1	7.29
CCCN1CCN(CCCNC(=O)C2CCCN(c3nc4ccc(OCC)cc4s3)C2)CC1 (centres unmarked)	-56.7
CCCCCN(C(=O)NC(=O)NC(C)CC)S(C)(=O)=O (centres unmarked)	9.23
CC(=O)Nc1ccc2c(CSc3nnc(-c4cccnc4)n3-c3ccc(C)cc3C)cc(=O)oc2c1	-17.8
Cn1nnnc1Sc1ncnc2scc(-c3ccccc3Br)c12	-4.66
CCOC(=O)c1cc2c(=O)n3cccc(C)c3nc2n(Cc2ccco2)c1=NC(=O)c1ccccc1	-37.2
CCOc1ccc(CNC(=O)CCCn2ccc3cc(S(=O)(=O)N4CCCC4)ccc32)cc1	-32.7
O=C(NCC1CCN(Cc2ccccc2F)CC1)Nc1cccc(Br)c1	-43.2
COc1cc2c(c(OC)c1OC)-c1c(cc(OC)c(OC)c1OC)C[C@](C)(O)[C@@H](C)C2	-73.7
CSc1ccc(NC(=O)N2CCC(C(=O)c3ccc(F)cc3)CC2)cc1	-40.9
O=C(c1ccc(S(=O)(=O)c2ccccc2Cl)c([N+](=O)[O-])c1)N1CCN(Cc2ccccc2)CC1	-25.3
CC(=O)Oc1ccc(/C(C)=N/N2CCN(Cc3ccc(C)cc3)CC2)cc1	-73.2
COc1ccc(CN2CCN(C(=O)c3cccc(OC)c3OC)CC2)cc1OC.O=C(O)C(=O)O	5.63
